# Out of some 360,000 compounds screened, about 4,500 (1.2%) were called active. No stated cut-off is given here; in the data, active means inhibition above about 30%; inactive means the rest. For the sample, actives were picked, then their nearest neighbours and some compounds at random.
# Assay: inhibition of GDH and TPI enzymes – biochemical, absorbance, full deck, artefact control for M. tuberculosis FBA inhibitor project, primary screen (AID 588335);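 further: 0% = DMSO wells and 100% = wells lacking the enzyme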
# Details: GDH-TPI coupled enzyme counterscreen, NADH absorbance; at 4.8 µM; stronger effect = higher value
row,SMILES,inhibition
1,COc1ccc(-c2ccc(C(=O)NCCN3CCOCC3)c3occc23)c(C)c1,-2.68% (inactive)
2,CCOc1ccccc1/C=N/Nc1nc2ccccc2o1,8.78% (inactive)
3,COc1ccc(CNC(=O)C(NS(=O)(=O)c2cccc3nsnc23)C(C)C)cc1 (stereo not drawn),1.17% (inactive)
4,CN(C(=O)CN1C(=O)S/C(=C\c2ccccc2F)C1=O)C1CCS(=O)(=O)C1 (stereo not drawn),9.17% (inactive)
5,CN(C)C(=O)CCc1ccc2c3c([nH]c2c1)[C@]1(C)[C@@H](C(=O)N2CCOCC2)C[C@H](CC(=O)NCCc2ccccn2)C(=O)N1CC3,3.64% (inactive)
6,COc1ccc(/C=N/n2nnnc2N)cc1OC,21.5% (inactive)
7,C=CCN(c1ccc(C(=O)Nc2cc(C)cc(C)c2)cc1)S(C)(=O)=O,4.51% (inactive)
8,Cc1cc(N2CCN(c3ccc(F)cc3)CC2)n2ncnc2n1,-5.36% (inactive)
9,COc1cccc(C(=O)Nc2ccc3nc4n(c(=O)c3c2)CCCCC4)c1,13.4% (inactive)
10,COc1ccc(CCn2c(NCCCN3CCOCC3)nc3c2c(=O)[nH]c(=O)n3C)cc1,2.26% (inactive)
11,Cc1cc(N(C)C)cc(C)[n+]1[O-],-1.57% (inactive)
12,CC(OC(=O)CNS(=O)(=O)/C=C/c1ccccc1)C(=O)Nc1ccc(S(=O)(=O)N2CCCC2)cc1 (stereo not drawn),-3.69% (inactive)
13,Cc1nnsc1C(=O)N/N=C/c1cccc(C(F)(F)F)c1,5.54% (inactive)
14,Cc1nc2ccccc2c(C)c1C(=O)c1ccc(F)cc1,-2.59% (inactive)
15,CCCCNC(=O)N1CCN(S(C)(=O)=O)CC1,-0.96% (inactive)
16,CC1(C)CC(=O)C2=C(C1)NCN(CCCN1CCOCC1)C2,6.39% (inactive)
17,Cc1ccc(N=C2NC(=O)c3cccc([N+](=O)[O-])c32)cc1,13.5% (inactive)
18,CCN(CC)CCCNC(=S)N(CCO)Cc1cc2cc3c(cc2[nH]c1=O)OCO3,10.3% (inactive)
19,CN(CC(O)COc1ccc(S(=O)(=O)N2CCOCC2)cc1Cl)C1CCCCC1 (stereo not drawn),-2.47% (inactive)
20,CC1CCN(C(=O)Cn2cc(C(=O)c3ccco3)c3ccccc32)CC1,21.1% (inactive)

row,SMILES,inhibition
1,COc1ccc(/C=N/Nc2cc(N3CCOCC3)nc(C)n2)c(OC)c1,68.5% (active)
2,Cc1cc([N+](=O)[O-])c(-c2ccc(/C=N/n3cnnc3)o2)cc1Cl,34.8% (active)
3,CCn1nc(NC(=O)c2ccco2)c2cc3ccc(C)cc3nc21,-4.08% (inactive)
4,Cc1ccc(/C=N/NC(=O)C(NC(=O)c2ccccc2)c2n[nH]c(=O)c3ccccc23)cc1 (stereo not drawn),1.58% (inactive)
5,C/C(=N\NC(=O)c1ccc(NS(=O)(=O)c2cccs2)cc1)c1ccc2ccccc2c1,32.1% (active)
6,CC(=O)N[C@@H](C)C(=O)N1CCC(n2nccc2NC(=O)CCCc2ccccc2)CC1,8.3% (inactive)
7,COc1ccc(/C=N/NC(=O)c2ccc3c(c2)OCCO3)c(OC)c1,35.4% (active)
8,O=C(CCn1c(=S)[nH]c2cc3c(cc2c1=O)OCO3)NCc1ccc(Cl)cc1,20.7% (inactive)
9,Cc1ccc(C(=O)CN2C(=O)NC3(CCc4ccccc43)C2=O)c(C)c1 (stereo not drawn),-0.34% (inactive)
10,CN(Cc1ccccc1)C(=O)COC(=O)/C=C/c1ccc2c(c1)OCO2,35% (active)
11,Cc1ccc2oc(=O)c3cnn(CC(=O)N(Cc4ccco4)C4CCCCC4)c3c2c1,0% (inactive)
12,CC(NCC(=O)Nc1ccccc1C(=O)NC1CC1)c1ccccc1Cl (stereo not drawn),-5.56% (inactive)
13,COC(=O)c1sc(NC(=O)COC(=O)C2CCC2)c(C(=O)OC)c1C,-0.7% (inactive)
14,CC(=O)N1CCOc2ccc(S(=O)(=O)N3CCN(c4cccc(C(F)(F)F)c4)CC3)cc21,6.9% (inactive)
15,CCOC(=O)c1sc(NC(=O)c2sc(C)nc2C)nc1C,34.6% (active)
16,COc1ccc(-c2c(-c3cc(OC)cc(OC)c3)n(C)c3ccc(-c4ccn[nH]4)cc23)cc1,10.2% (inactive)
17,CCCCOc1ccc(C(=O)N/C(=C/C=C/c2ccccc2)C(=O)N2CCOCC2)cc1,20.1% (inactive)
18,CC1Cc2ccccc2N1C(=O)c1cc2sccc2n1Cc1ccccc1 (stereo not drawn),-0.44% (inactive)
19,Cc1ccc(C(=O)O)cc1N1C(=O)CCCC1=O,2.24% (inactive)
20,CCOc1ccc(C(=O)NCC(=O)N2CCCCCCC2)cc1OCC,-2.14% (inactive)

row,SMILES,inhibition
1,CSc1ccc(/C=C/C(=O)NC23CC4CC(CC(C4)C2)C3)cc1,14.4% (inactive)
2,S=C(NCC1CCCO1)N1CCN(c2ccc(Cl)c(Cl)c2)CC1 (stereo not drawn),-2.84% (inactive)
3,COc1cccc(-c2nc3ccc(N4CCN(C)CC4)cc3[nH]2)c1,31.7% (active)
4,Cc1c(C)c2c(OCC(=O)N[C@@H](C(=O)O)c3ccccc3)cc3c(c2oc1=O)CCC(C)(C)O3,35.3% (active)
5,CC1=C(C(=O)Nc2cc(C)ccn2)C(c2cnn(C)c2)C2=C(CC(c3ccccc3)CC2=O)N1 (stereo not drawn),16.7% (inactive)
6,Cc1cc(=O)oc(C)c1C(=O)NCc1ccc(F)cc1,16.2% (inactive)
7,O=C(CSc1ccc(/C=N/NC(=O)c2cccc(F)c2)o1)Nc1ccccc1,33.1% (active)
8,COc1ccc(-c2cc3ccc(OCc4nn[nH]n4)cc3oc2=O)cc1,34.6% (active)
9,Cc1sc(NC(=O)C2=COCCO2)c(C#N)c1C,13.8% (inactive)
10,O=C(Nc1cnccn1)c1cccnc1,-10.2% (inactive)
11,COc1ccccc1C(=O)Nn1c(-c2cccs2)nc2ccccc2c1=O,17.9% (inactive)
12,Cc1cc(C)c2nc3nc(C)cc(C)c3c(N)c2c1,4.65% (inactive)
13,CN1CCN(c2ncc3c(n2)CC(c2ccccc2F)CC3=O)CC1 (stereo not drawn),4.15% (inactive)
14,COC(=O)c1cc(NC(=O)CC2C(=O)NCCN2C(=O)c2ccc(F)cc2)cc(C(=O)OC)c1 (stereo not drawn),3.86% (inactive)
15,COc1ccc(/C=C/C(=O)Nc2ccc(C34CC5CC(CC(O)(C5)C3)C4)cc2)cc1OC,31% (active)
16,CC(=O)Nc1ccc(S(=O)(=O)NCC(=O)OCC(=O)c2ccc[nH]2)cc1,4.57% (inactive)
17,Nc1nc(NCCCN2CCOCC2)nc(Nc2ccccc2)c1[N+](=O)[O-],28.5% (inactive)
18,CCc1ccc(-c2cc3c(=O)n(CC(=O)NCCCN4CCN(Cc5ccccc5)CC4)nc(C)n3n2)cc1,5.56% (inactive)
